High-throughput results: PubChem BioAssay, National Center for Advancing Translational Sciences (NCATS)
ALOX12 inh – Primary qHTS assay for inhibitors of human arachidonate 12S-lipoxygenase (ALOX12): Round 2. Polyunsaturated fatty acid lipoxygenase ALOX12 (Homo sapiens), P18054. purified 12hLO, xylenol orange hydroperoxide absorbance. Potency, µM (doses to about 108 µM), most hits filed as inhibitors. 580,000 tested, 1.1% active. AID 1671190, 2021
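Purified human 12hLO (150 nM final) in 25 mM Hepes, 0.01% Triton X-100, pH 7.0 was preincubated 15 min at room temperature with compound. Then 40 uM arachidonic acid was added, 30 min. Hydroperoxide was read by Fe-XO absorbance ratio 573/405 nm.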
PLK1 PBD block – qHTS for Inhibitors of PLK1-PDB (polo-like kinase 1 - polo-box domain): Primary Screen; Serine/threonine-protein kinase PLK1 (Homo sapiens), P53350; Plk1 PBD binding of FITC phosphopeptide, fluorescence polarization; Potency, µM, actives largely listed as inhibitors; AID 720504, 2013; 360,000 tested, 2.8% active; note: series mostly up to about 57 µM; nearly all actives have a fitted effect of over 65% in size
VDR inh – Inhibitors of the vitamin D receptor (VDR): qHTS; Vitamin D3 receptor (Homo sapiens), P11473; VDR-SRC2-3 peptide fluorescence polarization, 2 h; 400,000 tested, 0.93% active; Potency, µM, most hits filed as inhibitors
Target sequence (P11473 whole entry, looked up): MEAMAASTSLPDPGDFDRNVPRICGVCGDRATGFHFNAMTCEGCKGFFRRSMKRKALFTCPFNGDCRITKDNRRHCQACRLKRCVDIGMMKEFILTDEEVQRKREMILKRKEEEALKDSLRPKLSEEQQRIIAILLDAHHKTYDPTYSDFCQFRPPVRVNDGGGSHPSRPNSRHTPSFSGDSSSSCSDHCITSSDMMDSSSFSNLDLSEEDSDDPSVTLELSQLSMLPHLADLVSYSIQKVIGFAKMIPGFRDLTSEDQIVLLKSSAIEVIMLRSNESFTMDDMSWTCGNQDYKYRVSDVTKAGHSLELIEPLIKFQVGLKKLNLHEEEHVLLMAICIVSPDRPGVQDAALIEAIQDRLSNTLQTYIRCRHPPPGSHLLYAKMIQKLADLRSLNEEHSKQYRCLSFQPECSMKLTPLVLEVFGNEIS
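Signal is fluorescence polarization, reporting how far test compounds block the interaction of VDR with the SRC2-3 coregulator peptide after a 2 h room-temperature incubation.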
KAT2A inh – qHTS Assay for Inhibitors of GCN5L2. Potency, µM (top dose mostly 58.9 µM), most hits filed as inhibitors. GCN5L2 HAT assay, ThioGlo1 CoA-SH fluorescence. Histone acetyltransferase KAT2A (Homo sapiens), Q92830. AID 504327, 2011. 390,000 tested, 0.21% active
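Enzyme at 20nM final was mixed with library compounds for 15 min at room temperature. Peptide H3(1-25) at 75uM, acetyl-CoA at 70uM and ThioGlo1 at 50uM were then added. Plates were read immediately and after 20 min (Ex340nm/Em540nm).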
Numbers stand for hits; . = inactive; ? = inconclusive; / = no result given; [ ] = dose if it differs, or a comment. This is a sample that favours compounds with a hit; in the whole collection about 3% have one here. Calls come from the whole dose curve; as a rule, active = well fitted curve in the direction sought with a large enough effect; inconclusive = small, poorly fitted or top-dose-only effect, or another doubt; inactive = no such curve, though single readings can be large; an effect the other way counts as inactive or inconclusive.

SMILES | ALOX12 inh | PLK1 PBD block | VDR inh | KAT2A inh
CCOC(=O)c1c(-c2ccccc2)csc1NC(=O)c1cc(-c2ccccc2OC)on1 | ? | 24µM | ? | /
CCS(=O)(=O)c1ncc(Cl)c(C(=O)Nc2ccc(C)cc2)n1 | . | ? | 15.8µM | .
COc1cccc(N=C2NC(=O)/C(=C/c3cc([N+](=O)[O-])ccc3O)S2)c1 | ? | . | . | .
CNC(=O)c1cc(=O)n(CC(=O)Nc2ccc(C)c(C)c2)c2ccccc12 | . | / | / | /
CC(C)Cn1c(Cn2cccn2)nc2cc(NC(=O)COc3ccc(Cl)cc3)ccc21 | . | / | / | /
O=c1c2ccccc2[nH]c2ccc(O)cc12 | ? | 30µM | . | .
O=[N+]([O-])c1cccc(-c2nc(-c3ccccc3)no2)c1 | . | 19µM | . | .
CCOc1ccccc1CN1CCNC(=O)C1CC(=O)NC1CCCCCC1 (stereo unspecified) | . | 21µM | ? | .
Cc1cccc(C)c1OCCn1c(C2CC(=O)N(c3cccc(Cl)c3)C2)nc2ccccc21 (stereo unspecified) | . | / | . | .
COc1cc(/C=C(/C#N)C(=O)Nc2cccc(C(F)(F)F)c2)cc(OC)c1OC | . | / | / | /
O=C(CCC1CCCC1)N1CCN(C(=O)COc2ccccc2)CC1 | . | 23.8µM | . | .
CC1=C(C)/C(=N\OS(=O)(=O)c2ccc(C)cc2)C=CC1=O | ? | ? | 28µM | .
Oc1cccc(C(=S)N2CCN(Cc3ccccc3)CC2)c1 | ? | 15µM | . | .
CSC(SC)=C(C#N)C(=O)c1ccccc1 | . | 11µM | ? | .
CCN(CC)C(=O)CC(c1cc(OC)c(OC)c(OC)c1)c1c(OC)cc(OC)c2c(-c3ccccc3)cc(=O)oc12 (stereo unspecified) | 40µM | ? | . | .
Cc1ccccc1NC(=O)COC(=O)Cc1ccsc1 | . | 27µM | . | .
O=[N+]([O-])C(=C1Nc2ccccc2N1)/C(Cl)=C(/Cl)Br | ? | 30µM | . | ?
Cc1ccc(NC(=O)Cn2c(=O)n(C)c(=O)c3sc(N4CCCC4)nc32)c(Cl)c1 | . | / | / | /
COCCn1c2c(c(=O)[nH]c1=O)C(c1ccc(C(=O)O)cc1)C1=C(N2)c2ccccc2C1=O (stereo unspecified) | . | / | / | /
COC(=O)C1=C(C)N(Cc2ccccc2)C(=NCC2CC2)N[C@H]1c1ccc(Br)cc1 | / | / | / | .
CCOC(=O)CSc1c(-c2cccs2)[nH]c2ccccc12 | . | . | ? | .
CCOC(=O)c1c(NC(=O)c2ccccc2Br)sc2c1CCc1ccccc1-2 | ? | 6.7µM | 79.4µM | .
O=C1COc2ccc(-c3ccoc3)nc2CN1Cc1ccc(C(F)(F)F)cc1 | 40µM | / | / | /
COc1ccccc1C(=O)N1CCCN(c2cc(-c3ccc(Br)cc3)[nH]n2)CC1 | . | / | / | /
Cc1cc(C(=O)COC(=O)c2cccnc2Cl)c(C)n1CC1CCCO1 (stereo unspecified) | ? | . | 89µM | .
SMILES | ALOX12 inh | PLK1 PBD block | VDR inh | KAT2A inh
Oc1ccc(C[C@H]2CNC(=S)N2CC2CCCN2C[C@H](Cc2ccccc2)N2C[C@H](Cc3ccc(O)cc3)N(CC3CCCCCC3)C2=S)cc1 (stereo partly specified) | 11µM | . | . | /
COc1ccc(C(=O)N2CCC3(CC2)CC(O)CCO3)cc1F (stereo unspecified) | . | / | / | /
NS(=O)(=O)c1ccc(N/N=C/c2ccccc2C(=O)O)c([N+](=O)[O-])c1 | . | . | . | .
Cc1cc(Br)cc(/C=N/NC(=O)c2ccc3c(c2)OCO3)c1O | . | . | . | .
CCSc1nc2c(c(=O)[nH]c(=O)n2C)n1C/C=C(/C)Cl | . | . | . | .
Cc1cccc(Nc2nc(C)c(C(=O)Nc3ccccc3)s2)c1 | 13µM | / | / | /
CCN(C(C)=O)C1CCN(C(C)c2ccccc2)C1 (stereo unspecified) | . | / | / | /
COc1cc(CN2CCCCC23Cc2ccccc2CNC3=O)cc(OC)c1 (stereo unspecified) | .[6.33 µM] | / | / | /
CC(C)(C)NS(=O)(=O)c1ccc(CCC(=O)NCc2ccco2)cc1 | . | . | . | .
O=C(Cc1ccc(-c2ccccc2)cc1)N1CC(COc2ccccc2)C2(C1)CN(C(=O)c1cn[nH]c1)C2 (stereo unspecified) | . | / | / | /
O=C(CCC1CCCC1)Nc1nc2ccc(F)cc2s1 | . | / | / | /
N=C1S/C(=C\c2cn[nH]c2-c2ccc(F)cc2)C(=O)N1c1ccccc1F | . | 26.7µM | . | .
CCOC(=O)C1=C(C)N=c2s/c(=C/c3cccc(OCC(=O)O)c3)c(=O)n2C1c1ccc(F)cc1 (stereo unspecified) | . | / | / | .
O=C(NNc1ccc(Cl)cc1)c1sccc1Cl | ? | 27µM | ? | .
CC(=O)Nc1ccc(NC(=O)CSc2nc3nc(-c4cccs4)cc(C(F)(F)F)c3c(=O)[nH]2)cc1 | . | ? | . | .
